The results in this text go back to PubChem BioAssay (NCATS).

Each structure is given as a SMILES string. “And” between values parts separate entries of the source, which are not always exact repeats. Identical values can stand only once. Inconclusive results are not listed. Where a structure was tested more than once in an assay, its records may differ in their call. The source made the active and inactive calls. The call rests on the fitted dose curve; in most records, active means well fitted cell-killing curve with a large enough effect; inconclusive means small, poorly fitted or top-dose-only effect, or effect the other way; inactive means flat fitted curve, though single readings scatter.
On the % scale 0 is the no-effect control and ±100 the full control effect; potency means the concentration at half of the fitted maximal effect.

The nature of the first experiment: qHTS assay for cell viability of HEK293 cells (AID 743288). Further: nearly all actives have a fitted effect of over 50% in size. The following applies: ATP luminescence (CellTiter-Glo), 18 h; max response: stronger effect = lower value. In short, it runs like this:
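ATP luminescence (CellTiter-Glo) reports metabolically competent cell number after parental HEK293 cells, 2,000/well, were treated with DMSO-dissolved compounds for 18 h at 37 C; reagent incubation 30 min, room temperature.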
A general note: qHTS replaces the single test concentration by a dilution series.
For the molecule `CNc1ccc(O)cc1`, the Potency is 35.5 µM (active). On to `O=C1OC2(c3cc(Br)c(O)c(Br)c3Oc3c2cc(Br)c(O)c3Br)c2c(Cl)c(Cl)c(Cl)c(Cl)c21`, for which the max response was -29.6% (inactive). `Oc1ccc2cc(SSc3ccc4cc(O)ccc4c3)ccc2c1`: the max response was -14.6% (inactive). Consider `c1ccc2c(c1)ccc1cc3c(ccc4ccccc43)cc12`, for which the max response is -4.73% (inactive). In the case of `C=C(C)c1ccccc1`, the max response is 1.22% (inactive). As to `O=C1OC(O)C(C(Cl)Cl)=C1Cl` (configuration not stated), the max response was -27.5% (inactive).

Another experiment in a line: qHTS assay for cell viability of the p53RE-bla HCT-116 cell line (AID 743292). Further: nearly all actives have a fitted effect of over 55% in size. Particulars: p53RE-bla HCT-116 viability, ATP luminescence, 16 h; series mostly up to 95 µM; activity change, negative = cytotoxicity: at the top concentration. In short, it runs like this:
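In this qHTS counter-screen, metabolically competent p53RE-bla HCT-116 cells were counted via their ATP content. Compounds were applied for 16 h at 37 C and luciferase-coupled luminescence was measured.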
As to `c1cc(OCC2CO2)cc(OCC2CO2)c1` (configuration not stated), the “activity change, negative = cytotoxicity” value was -5.04% (inactive). On the same count and under the same terms, in the case of `Cc1cc(Nc2ccc(O)cc2)ccc1N` it was -22.8% (inactive).

`CN(C)c1ccc(C2(c3ccc(N(C)C)cc3)OC(=O)c3cc(N(C)C)ccc32)cc1`: the “activity change, negative = cytotoxicity” value is 1.35% (inactive). Regarding `CO[C@H]1/C=C/O[C@@]2(C)Oc3c(C)c(O)c4c(O)c(c5c(c4c3C2=O)NC2(CCN(CC(C)C)CC2)N=5)=NC(=O)/C(C)=C\C=C\[C@H](C)[C@H](O)[C@@H](C)[C@@H](O)[C@@H](C)[C@H](OC(C)=O)[C@@H]1C`, the “activity change, negative = cytotoxicity” value was -11.4% (inactive). On to `O=C(OCC(COC(=O)c1ccccc1)(COC(=O)c1ccccc1)COC(=O)c1ccccc1)c1ccccc1`, for which the “activity change, negative = cytotoxicity” value is -8.78% (inactive). Take `ClC1=C(Cl)C(Cl)(Cl)C(Cl)=C1Cl`: the Potency is 25.1 µM (active) and inactive. As to `CC(=O)Nc1ccc(C(=O)CCl)cc1`, the “activity change, negative = cytotoxicity” value is 12.1% (inactive). On to `CC/C(=C(\c1ccccc1)c1ccc(OCCN(C)C)cc1)c1ccc(O)cc1`, for which the Potency was 70.8 µM (active). Take `Nc1ccc2cc3ccccc3cc2c1`: the “activity change, negative = cytotoxicity” value was 1.63% (inactive). As for `c1ccc2c(c1)-c1cccc3c1c-2cc1ccccc13`, the Potency result is “inactive”. On to `O=C=Nc1ccc(Cc2ccc(N=C=O)cc2)cc1`, for which the Potency entry is “inactive”.

Regarding `O=[N+]([O-])c1cc([N+](=O)[O-])c2ccc(S(=O)(=O)O)cc2c1O`, the “activity change, negative = cytotoxicity” value is 3.67% (inactive).

Turning to `Cc1cc(O)c(C(C)(C)C)cc1Sc1cc(C(C)(C)C)c(O)cc1C`, the Potency was 28.2 µM (active) and 25.1 µM (active). Still for that read-out and setting: in the case of `CCC(C)Nc1ccc(NC(C)CC)cc1` (configuration not stated) it was 35.5 µM (active) and 28.2 µM (active). Take `CNc1ccc(O)cc1`: the Potency is 70.8 µM (active). In the case of `C=CC(=O)OCCOCCOC(=O)C=C`, the “activity change, negative = cytotoxicity” value was 25.7% (inactive). With `O=C1OC2(c3cc(Br)c(O)c(Br)c3Oc3c2cc(Br)c(O)c3Br)c2c(Cl)c(Cl)c(Cl)c(Cl)c21`, the Potency was 39.8 µM (active). For `Oc1ccc2cc(SSc3ccc4cc(O)ccc4c3)ccc2c1`, the “activity change, negative = cytotoxicity” value is -16.7% (inactive). Consider `c1ccc2c(c1)ccc1cc3c(ccc4ccccc43)cc12`, for which the “activity change, negative = cytotoxicity” value was 5.81% (inactive). Same read-out and setting: in the case of `C/C=C1\C(=O)C[C@H]2[C@@H]3CCC4=CC(=O)CC[C@]4(C)[C@H]3CC[C@]12C` it was -22.8% (inactive). For the molecule `C=C(C)c1ccccc1`, the “activity change, negative = cytotoxicity” value is -3.51% (inactive).
